Data published in PubChem BioAssay.
“And” between values parts separate entries of the source, which are not always exact repeats. Equal values may be shown once. Inconclusive results are not listed. The source made the active and inactive calls. Unless noted, cut-off not given; nearly all actives show AC50 up to about 26 µM.

Columns and labels:
[1] = viability loss in pontine glioma line – cell-based, SU-DIPG-XVII, MIPE5.0, CellTiter-Glo, qHTS, dose response (AID 1347060); conditions: CellTiter-Glo ATP luminescence;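 on AC50: cells exposed to compound for 48 hours before viability readout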
[2] = viability loss in pontine glioma line – cell-based, SU-DIPG-XIII, MIPE4.0, CellTiter-Glo, qHTS, dose response (AID 1347061; cut-off not given, nearly all actives have AC50 up to about 37 µM;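 further: cells exposed to compound for 48 hours before readout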); conditions: CellTiter-Glo ATP luminescence
[3] = viability loss in pontine glioma line – cell-based, SU-DIPG-XIII, MIPE5.0, CellTiter-Glo, qHTS, dose response (AID 1347064; cut-off not given, nearly all actives have AC50 up to about 23 µM;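 on AC50: cells exposed to compound for 48 hours before the viability read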); conditions: CellTiter-Glo ATP luminescence
[4] = viability loss in pontine glioma line – cell-based, SU-DIPG-XXV, MIPE5.0, CellTiter-Glo, qHTS, dose response (AID 1347065); conditions: CellTiter-Glo ATP luminescence;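 further: cells exposed to compound for 48 hours before ATP readout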
[5] = growth inhibition of DIPG cells – cell-based, MIPE4.0 library, CellTiter-Glo luminescence, qHTS (AID 1347066; cut-off not given, nearly all actives have AC50 up to about 30 µM;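 further: cells exposed to compound for 48 hours before readout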); conditions: SU-DIPG-VI viability, CellTiter-Glo ATP luminescence
[6] = JHH-DIPG-1 glioma cell viability, MIPE5.0 library, CellTiter-Glo luminescence, qHTS (AID 1347067); conditions: JHH-DIPG-1 glioma viability, CellTiter-Glo ATP luminescence;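 further: cells exposed to compound for 48 hours before readout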
[7] = viability loss with induced miR-34 in A549 – imaging, A549 dox-inducible miR-34, nuclei and caspase counts, primary screen (AID 1347080;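 active means compounds whose cell count with miR-34 switched on is under 0.7 times the count with it off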); conditions: A549 miR-34 inducible, Hoechst nuclei count, 48 h
[8] = galactose survival enhancers in mitochondrial complex I cybrids – cell-based, galactose medium, ATP luminescence, primary screen (AID 1645843;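 active means z-score of at least 1.8 in each of two replicates, scored against plate mean and spread of sample wells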;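 further: positive z means more ATP and so rescue of galactose-driven cybrid death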); conditions: complex I mutant cybrid cells, 72 h, stronger effect = higher value
[9] = viability loss in pontine glioma line – cell-based, JHH-DIPG-1, MIPE4.0, CellTiter-Glo, qHTS, dose response (AID 1347062; cut-off not given, nearly all actives have AC50 up to about 27 µM); conditions: JHH-DIPG-1 viability, CellTiter-Glo ATP luminescence
[10] = growth inhibition of DIPG cells – cell-based, MIPE5.0 library, qHTS (AID 1347068; cut-off not given, nearly all actives have IC50 up to about 30 µM); conditions: SU-DIPG-XXV viability
[11] = growth inhibition, MDA-MB-436, cell-based, BGB or cisplatin combos, synergistic combos for chromothripsis tumors (AID 1671458; call rule not given here;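 further: cells exposed for 96 hours; 0% = vehicle DMSO and 100% = killing by high DMSO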); conditions: MDA-MB-436 breast carcinoma growth inhibition, drug combinations, stronger effect = higher value
[12] = BT084 cell growth, single and combined drugs, ICGC_MB145, cisplatin and BGB IC40 combos (AID 1671461; in the data active means inhibition above about 80%;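 further: cells exposed to drugs for 96 hours; 0% = vehicle DMSO and 100% = high DMSO full killing control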); conditions: BT084 medulloblastoma cells, drug combinations, stronger effect = higher value
[13] = RCMB18 cell growth, single agent and combined, cisplatin and BGB IC40 combos (AID 1671462; in the data active means inhibition above about 80%;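 further: cells exposed to compound for four days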); conditions: RCMB18 medulloblastoma cells, stronger effect = higher value
[14] = CRL1545 cell growth, single agent and combined, cisplatin and BGB IC20 combos (AID 1671464; in the data active means inhibition above about 80%;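 further: cells exposed to compound for 96 hours before readout; 0% = vehicle DMSO and 100% = high DMSO killing control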); conditions: CRL1545 osteosarcoma cells, stronger effect = higher value
[15] = GFP-Q80 aggregate reduction, neuronal-like cells, cell-based, NGF-treated PC12, GFPQ80 (AID 1614); conditions: PC12 NGF-treated GFP-polyQ80 inclusion reduction;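 further: lower means fewer inclusions and 0 means no inclusions at all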
[16] = compounds altering circadian rhythm period length – cell-based, LOPAC library, luminescence reporter (AID 2774; call rule not given here;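 further: values are relative to mean of DMSO wells on each plate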); conditions: circadian reporter cells, at 7 µM, actives lie on both sides
[17] = compounds altering viability of human ES cells (AID 493140; call rule not given here;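 further: cells exposed to compounds for four days before counting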); conditions: human embryonic stem cell survival screen; stronger effect = higher value
[18] = tested on: Hepatitis C virus NS3 helicase; assay: blockers of NS3h binding to ssDNA – biochemical, fluorescence polarization, LOPAC1280 library, primary screen (AID 687035; in the data active means inhibition above about 37%); conditions: Purified HCV NS3 helicase, Cy5-dT15 ssDNA binding fluorescence polarization; stronger effect = higher value; concentration not given here
[19] = compounds altering Cy5-DNA-NS3h complex signal – biochemical, LOPAC1280, artefact control for HCV NS3 helicase inhibitor project (AID 687037; call rule not given here); conditions: Cy5-DNA-NS3h complex fluorescence interference counterscreen
[20] = blockers of cellular phospholipid synthesis – cell-based, LOPAC library, screen 4, primary screen (AID 1347384; call rule not given here); conditions: animal cells, phospholipid biosynthesis inhibition screen; at 10 µM
[21] = stronger effect = lower value, cell number ratio, induced over uninduced
[22] = measured here: relative caspase fold change +Dox/-Dox
[23] = measured here: total cells with miR-34 induction, stronger effect = lower value
[24] = measured here: total cells without miR-34 induction

Structure (SMILES): Oc1c(Cl)cc(Cl)c2cccnc12
- AC50 [1]: 16.6 µM (active)
- AC50 [2]: 18.7 µM (active)
- AC50 [3]: 11.8 µM (active)
- AC50 [4]: 26.3 µM (active)
- AC50 [5]: 18.7 µM (active)
- AC50 [6]: 2.95 µM (active)
- fold change [7, 21]: 1.3 (inactive) and 0.99 (inactive) and 0.933 (inactive)
- fold change [7, 22]: 0.88 and 1.1 and 1.4
- cell count [7, 23]: 4540 and 5720 and 5380
- cell count [7, 24]: 3500 and 5780 and 5770
- z-score [8]: -1.51 (inactive)

Structure (SMILES): COc1c(N2CCNC(C)C2)c(F)cc2c(=O)c(C(=O)O)cn(C3CC3)c12 (stereo unspecified)
- outcome [1]: inactive
- outcome [2]: inactive
- outcome [9]: inactive
- outcome [4]: inactive
- outcome [5]: inactive
- outcome [6]: inactive
- outcome [10]: inactive
- fold change [7, 21]: 0.968 (inactive) and 0.875 (inactive)
- fold change [7, 22]: 1.74 and 1.47 and 1.16
- cell count [7, 23]: 10600 and 11400 and 9660
- cell count [7, 24]: 10900 and 13100 and 11000
- z-score [8]: 0.695 (inactive) and -0.01 (inactive)
- inhibition ([11]; at 0.5 µM): -1.19% (inactive) and -2.62% (inactive)
- inhibition ([11]; measured here: BGB combination, at 0.5 µM): 3.75% and -2.36%
- inhibition ([11]; measured here: BGB combination, at 5 µM): -2.62% and -0.158%
- inhibition ([11]; measured here: cisplatin combination, at 0.5 µM): -6.86% and -4.47%
- inhibition ([11]; measured here: cisplatin combination, at 5 µM): -18.4% and -9.12%
- inhibition ([12]; at 0.5 µM): 11.1% (inactive) and -2.29% (inactive)
- inhibition ([12]; cisplatin combination, at 0.5 µM): -21.4% and -4.21%
- inhibition ([12]; cisplatin combination, at 5 µM): -1.24% and -0.514%
- inhibition ([12]; measured here: BGB IC40 combination 0.05 uM, at 0.05 µM): 19.1% and 4.51%
- inhibition ([12]; single agent, at 5 µM): -3.66% and 0.545%
- inhibition ([13]; at 0.5 µM): 0.35% (inactive) and 3.27% (inactive)
- inhibition ([13]; cisplatin combo, at 5 µM): -46.2% and 7.98%
- inhibition ([13]; measured here: BGB IC40 combination, at 0.05 µM): -11.6% and -8.34%
- inhibition ([13]; measured here: combination with cisplatin, at 0.5 µM): -15.6% and 6.4%
- inhibition ([13]; single agent, at 5 µM): 4.79% and -5.12%
- inhibition ([14]; at 0.5 µM): -17.5% (inactive) and -1.12% (inactive)
- inhibition ([14]; measured here: with BGB IC20 combination, at 0.5 µM): -19.9% and -23.9%
- inhibition ([14]; measured here: with cisplatin IC20 combination, at 0.5 µM): -18.3% and 8.22%
- inhibition ([14]; single agent, at 0.05 µM): -13.6% and 2.79%
- inhibition ([14]; single agent, at 5 µM): -53.5% and 15.1%

Structure (SMILES): O=C(C1CCCCC1)N1CC(=O)N2CCc3ccccc3C2C1 (stereo unspecified)
- inclusion score [15]: 2
- period change [16]: 0.13 h (inactive)
- survival [17]: 12.2 (inactive)
- inhibition [18]: -3% (inactive)
- fluorescence ratio (interference) [19]: 1 (inactive)
- AC50 [1]: 26.3 µM (active)
- outcome [2]: inactive
- outcome [9]: inactive
- outcome [3]: inactive
- outcome [4]: inactive
- outcome [5]: inactive
- outcome [6]: inactive
- outcome [10]: inactive
- outcome [20]: inactive
- z-score [8]: 1.16 (inactive) and -1.2 (inactive) and 1.07 (inactive)

Structure (SMILES): O=c1[nH]cnc2[nH]ncc12
- inclusion score [15]: 2
- period change [16]: 0.19 h (inactive)
- inhibition [18]: -4% (inactive)
- fluorescence ratio (interference) [19]: 0.9 (inactive)
- outcome [1]: inactive
- outcome [2]: inactive
- outcome [9]: inactive
- outcome [3]: inactive
- outcome [5]: inactive
- outcome [6]: inactive
- outcome [10]: inactive
- outcome [20]: inactive
- z-score [8]: 0.315 (inactive) and -0.255 (inactive)
